Measurements reported in PubChem BioAssay (NCATS).
Where “and” joins values, the source holds several entries; their conditions need not be identical. Equal entries are not always repeated. Inconclusive results are not listed. Where a call stands in place of a potency, no number is given. Calls of active or inactive are those of the source. Unless noted, calls come from the whole dose curve; as a rule, active = well fitted curve in the direction sought with a large enough effect; inconclusive = small, poorly fitted or top-dose-only effect, or another doubt; inactive = no such curve, though single readings can be large; an effect the other way counts as inactive or inconclusive.

Columns and labels:
[1] = target: 3',5'-cyclic-AMP phosphodiesterase 4B (Homo sapiens) (UniProt Q07343); assay: qHTS Assay for Inhibitors of PDE-IV (AID 607; active = well fitted activation curve with a large enough effect in the main read-out, with a control signal flat, not every such curve was filed as active)
Chain of 3',5'-cyclic-AMP phosphodiesterase 4B (Homo sapiens) (Q07343 whole entry, looked up): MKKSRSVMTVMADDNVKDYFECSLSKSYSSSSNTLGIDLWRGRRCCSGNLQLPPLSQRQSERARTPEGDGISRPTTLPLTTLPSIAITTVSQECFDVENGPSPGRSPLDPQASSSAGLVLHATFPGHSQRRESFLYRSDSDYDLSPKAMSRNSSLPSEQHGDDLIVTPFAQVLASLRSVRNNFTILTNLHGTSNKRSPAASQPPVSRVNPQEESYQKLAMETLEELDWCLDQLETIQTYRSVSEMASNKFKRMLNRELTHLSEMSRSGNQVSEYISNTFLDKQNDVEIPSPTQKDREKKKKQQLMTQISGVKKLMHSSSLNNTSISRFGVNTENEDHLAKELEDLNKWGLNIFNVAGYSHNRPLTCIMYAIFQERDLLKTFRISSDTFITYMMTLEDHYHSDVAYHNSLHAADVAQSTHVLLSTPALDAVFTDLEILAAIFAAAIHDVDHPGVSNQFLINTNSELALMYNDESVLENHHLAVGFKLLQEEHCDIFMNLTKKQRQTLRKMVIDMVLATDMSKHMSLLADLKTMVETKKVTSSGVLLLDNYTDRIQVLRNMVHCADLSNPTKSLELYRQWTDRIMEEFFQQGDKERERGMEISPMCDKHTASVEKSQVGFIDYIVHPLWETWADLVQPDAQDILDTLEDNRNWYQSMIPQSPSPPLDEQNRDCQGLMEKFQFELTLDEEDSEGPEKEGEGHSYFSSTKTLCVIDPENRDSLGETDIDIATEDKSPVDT
Summary of the method: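 Live HEK293 cells with a modified cyclic nucleotide-gated (CNG) channel report intracellular cAMP via membrane-potential dye fluorescence (ex 535/em 590 nm). Endogenous PDE-IV was targeted. Compounds were tested at up to 22.9 uM final; RO 20-1724 100 uM served as control.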

[2] = Cellular Toxicity (caspase-3) HUV-EC-C (AID 656)
Summary of the method: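 Luminescent caspase-3/7 activation (aminoluciferin substrate cleavage) in HUV-EC-C cells after 16 hr compound exposure, 37°C. Signal normalized to DMSO basal and 100 uM tamoxifen as 100%; AC50 from concentration-response fitted with the Hill equation.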

[3] = Cellular Toxicity (caspase-3) SHSY5Y (AID 657);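 note: cells exposed to compound for 16 hours at 37 °C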
Summary of the method: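 Luminescent caspase-3/7 readout (aminoluciferin release) in SH-SY5Y cells after 16 h compound exposure in complete medium. Activity scaled between DMSO basal and 10 uM staurosporine as 100%; concentration-response fitted to Hill equation for AC50.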

[4] = Cellular Toxicity (caspase-3) MRC-5 (AID 659)
Summary of the method: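 Apoptosis readout in MRC-5 cells: luciferase light generated after caspase 3/7 cleaves a peptide-aminoluciferin substrate, measured post 16 hr compound incubation at 37 °C.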

[5] = Cellular Toxicity (caspase-3) Mesangial (AID 660);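 note: combined caspase 3 and 7 activity read by Caspase-Glo luminescence; cells exposed to compound for 16 h before the caspase read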
Summary of the method: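 Seed cells derived from normal human renal glomeruli, incubate 5 h, add compounds across concentrations and incubate 16 h at 37 °C. Caspase 3/7 activation is then quantified by luciferase light, with AC50 derived by Hill modeling.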

[6] = Cellular Toxicity (caspase-3) H-4-II-E (AID 663);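 note: cells exposed to compound for 16 hr before readout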
Summary of the method: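 Caspase 3/7 activation measured in H-4-II-E cells in complete culture medium after 16 hr treatment at 37 °C, using luciferase-coupled substrate readout; AC50 values come from Hill-equation fits of normalized concentration-response data.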

[7] = Cellular Toxicity (caspase-3) HepG2 (AID 654);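 note: cells exposed to compound for 16 hours before reading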
Summary of the method: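 Caspase 3/7 activation in HepG2 is measured as rising luminescence after a 16 hr treatment at 37 °C. Values are scaled between DMSO basal and 100 uM tamoxifen, and AC50 is fitted with the Hill equation.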

[8] = Cellular Toxicity (caspase-3) Jurkat (AID 655);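 note: cells exposed to compound for 16 h at 37 °C before reading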; note: potency is the fitted concentration of half-maximal effect
Summary of the method: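 Luminescent caspase-3/7 readout (aminoluciferin substrate cleavage) in human T-cell leukemia Jurkat cells after 16 hr compound exposure. Concentration-response normalized to DMSO and 100 uM tamoxifen; AC50 by standard Hill equation.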

[9] = Cellular Toxicity (caspase-3) BJ (AID 658);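 note: cells exposed to compound for 16 hours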
Summary of the method: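 Plated BJ cells (1000/well) rested 5 hr, received compound for 16 hr at 37 °C, then Caspase-Glo 3/7 reagent for 1 hr at room temperature before luminescence reading.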

[10] = Cellular Toxicity (caspase-3) SK-N-SH (AID 661);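 note: cells exposed to compound for 16 hours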; note: potency is the fitted concentration of half-maximal effect
Summary of the method: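 Cells were seeded and incubated 5 hr at 37 °C, dosed with compound over a concentration range for 16 hr, then given Caspase-Glo 3/7 reagent for 1 hr at room temperature before luminescence reading.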

SMILES	Potency [1]	outcome [2]	outcome [3]	outcome [4]	outcome [5]	outcome [6]	outcome [7]	Potency [8]	outcome [9]	Potency [10]
O=C(CCCN1CCC(O)(c2ccc(Cl)cc2)CC1)c1ccc(F)cc1	inactive									
NC(=O)OCC(COC(N)=O)c1ccccc1	inactive									
CC(COc1ccccc1)N(CCCl)Cc1ccccc1 (stereo not drawn)		inactive	inactive	inactive	inactive	inactive				
COc1ccc2c(c1)c(CC(=O)O)c(C)n2C(=O)c1ccc(Cl)cc1	inactive	inactive	inactive	inactive	inactive	inactive	inactive	inactive	inactive	inactive
N[C@@H](Cc1c[nH]c2ccc(O)cc12)C(=O)O	inactive	inactive	inactive	inactive	inactive	inactive	inactive	inactive	inactive	inactive
CC(C)C(=O)Nc1ccc([N+](=O)[O-])c(C(F)(F)F)c1	inactive	inactive	inactive	inactive	inactive	inactive	inactive	inactive	inactive	inactive
COc1ccc2[nH]cc(CCNC(C)=O)c2c1	inactive	inactive	inactive	inactive	inactive	inactive	inactive	inactive	inactive	inactive
Cc1ccc(C(=O)Nc2ccc(S(=O)(=O)O)c3cc(S(=O)(=O)O)cc(S(=O)(=O)O)c23)cc1NC(=O)c1cccc(NC(=O)Nc2cccc(C(=O)Nc3cc(C(=O)Nc4ccc(S(=O)(=O)O)c5cc(S(=O)(=O)O)cc(S(=O)(=O)O)c45)ccc3C)c2)c1	inactive									
NS(=O)(=O)c1cc2c(cc1Cl)NCNS2(=O)=O	inactive	inactive	inactive	inactive	inactive	inactive	inactive	inactive	inactive	inactive
Cc1cn([C@H]2C[C@H](N=[N+]=[N-])[C@@H](CO)O2)c(=O)[nH]c1=O		inactive	inactive	inactive	inactive	inactive	inactive	inactive	inactive	inactive
NCCS(=O)(=O)O	inactive	inactive	inactive	inactive	inactive	inactive	inactive	inactive	inactive	inactive
Cc1cc(C(C)(C)C)cc(C)c1CC1=NCCN1	inactive									
Cc1ccc(-c2cc(C(F)(F)F)nn2-c2ccc(S(N)(=O)=O)cc2)cc1		inactive	inactive	inactive			inactive	inactive	inactive	inactive
NCCc1cnc[nH]1	inactive									
Nc1nc2c(ncn2COC(CO)CO)c(=O)[nH]1	inactive									
NC(=O)NO	inactive									

SMILES	Potency [1]	outcome [2]	outcome [3]	outcome [4]	outcome [5]	outcome [6]	outcome [7]	Potency [8]	outcome [9]	Potency [10]
CCC1(c2ccccc2)C(=O)NCNC1=O	inactive	inactive	inactive	inactive	inactive	inactive	inactive	inactive	inactive	inactive
COc1cc2c(c(OC)c1OC)-c1ccc(OC)c(=O)cc1[C@@H](NC(C)=O)CC2	inactive	inactive	inactive	inactive	inactive	inactive	inactive	3.98 nM (active) and 3.16 nM (active)	inactive	200 nM (active) and 251 nM (active)
Clc1ccc(C(c2ccccc2Cl)C(Cl)Cl)cc1 (stereo not drawn)		inactive	inactive	inactive	inactive		inactive	inactive	inactive	
Cn1c(=O)c2c(ncn2C)n(C)c1=O	inactive	inactive	inactive	inactive	inactive	inactive	inactive	inactive	inactive	inactive
Nc1c2c(nc3ccccc13)CCCC2		inactive	inactive	inactive	inactive	inactive	inactive	inactive	inactive	inactive
Cn1c(=O)c2[nH]cnc2n(C)c1=O	inactive	inactive	inactive	inactive	inactive	inactive	inactive	inactive	inactive	inactive
OCCN1CCN(CCCN2c3ccccc3Sc3ccc(C(F)(F)F)cc32)CC1	inactive									
CN(C)CCC=C1c2ccccc2C=Cc2ccccc21	inactive									
CC(C)NCC(O)c1ccc(O)c(O)c1 (stereo not drawn)		inactive	inactive	inactive	inactive	inactive	inactive	inactive	inactive	inactive
Cc1cnc(C(=O)NCCc2ccc(S(=O)(=O)NC(=O)NC3CCCCC3)cc2)cn1	inactive									
O=c1[nH]cc(F)c(=O)[nH]1	inactive	inactive	inactive	inactive	inactive	inactive	inactive	inactive	inactive	inactive
O=c1c(-c2ccc(O)cc2)coc2cc(O)cc(O)c12	inactive	inactive		inactive	inactive	inactive	inactive	inactive	inactive	inactive
CC[C@@]1(O)C(=O)OCc2c1cc1n(c2=O)Cc2cc3c(CN(C)C)c(O)ccc3nc2-1	inactive									
Cc1cn([C@H]2C=C[C@@H](CO)O2)c(=O)[nH]c1=O		inactive	inactive	inactive	inactive	inactive	inactive	inactive	inactive	inactive
Nc1ccn([C@H]2CC[C@@H](CO)O2)c(=O)n1		inactive	inactive	inactive	inactive	inactive	inactive	inactive	inactive	inactive
COc1ccc(CCN(C)CCCC(C#N)(c2ccc(OC)c(OC)c2)C(C)C)cc1OC (stereo not drawn)		inactive	inactive	inactive	inactive	inactive	inactive	inactive	inactive	inactive
